S aureus helic: S. aureus DNA helicase inhibition. purified S. aureus helicase, fluorescence unwinding assay. inhibition, % (concentration not given with the values). actives 0.05% (n = 120,000); in the data active means inhibition above about 25%, passing the limit was not always enough;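 further: 0% = mean of negative control wells and 100% = mean of positive control wells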
Sa growth inh: inhibitors of Staphylococcus aureus growth at 42 °C. AID 720641. actives 0.53% (n = 170,000). relative growth, % (test concentration not listed). S. aureus RN4220 growth, OD600, 20 h; stronger effect = lower value;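 active means relative growth at most 50% at the other temperature and 20+ points below 30 °C, or under 10% at both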
* hit, by the source's call. In the library only some 0.52% were active in any assay of this set; here they are far more common.

What do the screens show for `O=C(O)Cc1coc(-c2ccc(F)cc2)n1`?
S aureus helic: -19; Sa growth inh: 78

What do the screens show for `COc1ccc(CNc2cc(C)nc3ccc(OC)cc23)cc1`?
S aureus helic: -11; Sa growth inh: 75

Results for O=C(Nc1ccc(OC(F)(F)F)cc1)c1ccccn1 ?
S aureus helic: 16; Sa growth inh: 98

What do the screens show for `COc1ccc(S(=O)(=O)Nc2cccc(-c3ccc(N4CCOCC4)nn3)c2)c(OC)c1`?
S aureus helic: 0; Sa growth inh: 94

Results for CCN1CCOC(=O)C1CC(=O)Nc1ccccc1C(F)(F)F (stereo not given) ?
Sa growth inh: 30*

How did COc1ccc(CNC(=S)NCCO)cc1 do in these assays?
Sa growth inh: 85

How did CCOC(=O)c1c(-c2c(Cl)cccc2Cl)noc1C do in these assays?
Sa growth inh: 0.5*

How did C=CCN1C(=O)N(c2ccccc2)C(=O)C1CC(=O)Nc1ccc(CC)cc1 (stereo not given) do in these assays?
S aureus helic: 19; Sa growth inh: 95

Results for Cn1ccccc1=S ?
S aureus helic: -2; Sa growth inh: 101

Results for CC(C)(C)N1Sc2ccccc2NC1=S ?
S aureus helic: 7; Sa growth inh: 83

Results for O=C(NCc1ccccc1Cl)c1ccc(Cn2cc(Cl)cn2)cc1 ?
S aureus helic: 5; Sa growth inh: 2.9*

How did COc1cc(/C=N/N=C(N)N)ccc1OC(=O)c1ccc(C)cc1 do in these assays?
S aureus helic: 12; Sa growth inh: -0.7*

How did O=C(Cc1ccccc1F)N1CCC(c2nc3c(nnn3Cc3ccc(F)cc3)c(=O)[nH]2)CC1 do in these assays?
Sa growth inh: 68

Results for CS(=O)(=O)c1ncc(Cl)c(C(=O)N2CCN(c3cccc(Cl)c3)CC2)n1 ?
Sa growth inh: 64

How did O=c1[nH]c(=O)n(C2C[C@H](O)[C@@H](CO)O2)cc1C(F)(F)F (stereo not given in full) do in these assays?
Sa growth inh: 96

How did CCN(CC)C(=S)Nc1ccc2nsnc2c1 do in these assays?
S aureus helic: 1; Sa growth inh: 93

Results for COc1cccc(Cn2nnc3c(=O)[nH]c(C4CCN(C(=O)c5ccccc5)CC4)nc32)c1 ?
S aureus helic: 8; Sa growth inh: 0.8*

Results for N/C(=N/O)c1nccnc1Sc1ccc(Cl)cc1 ?
Sa growth inh: 110

Results for O=C1c2ccccc2OCC1c1ccccc1 (stereo not given) ?
Sa growth inh: 90

How did O=C1CN(/N=C/c2ccc([N+](=O)[O-])o2)C(=O)N1 do in these assays?
Sa growth inh: 13

Results for CCS(=O)(=O)c1ncc(Cl)c(C(=O)Nc2ccc(Cl)cc2)n1 ?
S aureus helic: -5; Sa growth inh: 1.8*

How did CCSc1nnc2c(n1)OC(c1cccc(OC)c1OCC(=O)O)Nc1ccc(Br)cc1-2 (stereo not given) do in these assays?
S aureus helic: 21; Sa growth inh: 93

How did Cc1onc(-c2ccccc2Cl)c1C(=O)NC1=NCCS1 do in these assays?
S aureus helic: 9; Sa growth inh: 111

What do the screens show for `O=S(=O)(c1ccccc1)c1nc(-c2cccs2)oc1N1CCCCC1`?
Sa growth inh: 106

What do the screens show for `COc1ccc(/C=N/n2ncc3ccccc32)cc1`?
S aureus helic: 14; Sa growth inh: 27*

How did c1ccc(-c2nn3c(CN4CCOCC4)nnc3c3ccccc23)cc1 do in these assays?
S aureus helic: 0; Sa growth inh: 81

How did CN1/C(=C/c2cccc[n+]2C)C=Cc2ccccc21 do in these assays?
S aureus helic: 54*; Sa growth inh: 69

What do the screens show for `O=C(Nc1ccccc1Cl)c1ccccc1O`?
S aureus helic: 5; Sa growth inh: 19

How did CCCCCc1ccc(C(=O)CCN(C)C)cc1 do in these assays?
S aureus helic: 0; Sa growth inh: -0.1*

How did CCN1CCCC1CNC(=O)Cn1nc(C)n2cccc2c1=O (stereo not given) do in these assays?
S aureus helic: 16; Sa growth inh: 73

Results for Cc1nc(-c2c[nH]c(C(=O)O)c2)cs1 ?
S aureus helic: 49*; Sa growth inh: 71

How did CN(C(=O)c1noc2c1CCCC2)c1ccccc1Cl do in these assays?
S aureus helic: 9; Sa growth inh: 97

What do the screens show for `CC[C@@H]1OC(=O)C[C@H](O)[C@@H](C)[C@@H](O[C@@H]2O[C@H](C)[C@@H](O[C@H]3C[C@@](C)(O)[C@@H](O)[C@H](C)O3)[C@H](N(C)C)[C@H]2O)[C@@H](C=O)C[C@@H](C)C(=O)/C=C/C(C)=C\[C@@H]1CO[C@H]1O[C@@H](C)[C@H](O)[C@H](OC)[C@@H]1OC`?
Sa growth inh: -1.0*

How did O=C(O)c1cn(-c2ccc(F)cc2)c2cc(N3CCNCC3)c(F)cc2c1=O do in these assays?
Sa growth inh: -0.9*

Results for COc1ccc(/C=C2\SC(=N)N(c3ccc(OC)cc3)C2=O)cc1 ?
S aureus helic: -11; Sa growth inh: 83

How did CO[C@H]1C[C@H](O[C@H]2[C@H](C)[C@@H](OC3O[C@H](C)C[C@H](N(C)C)[C@H]3O)[C@@H](C)C[C@]3(CO3)C(=O)[C@H](C)[C@@H](O)[C@@H](C)[C@@H](C)OC(=O)[C@@H]2C)O[C@@H](C)[C@@H]1O (stereo not given in full) do in these assays?
Sa growth inh: -0.6*

Screening data (PubChem)
